An excerpt weighted towards active compounds, which were near 4.2% of everything screened.
GDH-TPI counter-1 = GDH-TPI coupling enzyme inhibitors, primary screen, artefact control for M. tuberculosis FBA inhibitor project, biochemical, absorbance, full deck. inhibition, % at 4.8 µM. AID 588335, 2011. GDH-TPI coupled enzyme counterscreen, NADH absorbance. 360,000 tested, 1.2% active; in the data active = inhibition above about 30%;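 also: 0% = DMSO wells and 100% = wells lacking the enzyme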
Mtb FBA inh = Mtb FBA enzyme inhibitors, primary screen, biochemical, fluorescence, strain H37Rv; inhibition, % at 1 µM; AID 588726, 2011; 360,000 tested, 2.3% active; purified M. tuberculosis FBA, fluorescence read-out; Fructose-bisphosphate aldolase (Mycobacterium tuberculosis (strain ATCC 25618 / H37Rv)), …; in the data active = inhibition above about 27%;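 also: 0% = vehicle and 100% = reference inhibitor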
Target sequence (P9WQA3 whole entry, looked up): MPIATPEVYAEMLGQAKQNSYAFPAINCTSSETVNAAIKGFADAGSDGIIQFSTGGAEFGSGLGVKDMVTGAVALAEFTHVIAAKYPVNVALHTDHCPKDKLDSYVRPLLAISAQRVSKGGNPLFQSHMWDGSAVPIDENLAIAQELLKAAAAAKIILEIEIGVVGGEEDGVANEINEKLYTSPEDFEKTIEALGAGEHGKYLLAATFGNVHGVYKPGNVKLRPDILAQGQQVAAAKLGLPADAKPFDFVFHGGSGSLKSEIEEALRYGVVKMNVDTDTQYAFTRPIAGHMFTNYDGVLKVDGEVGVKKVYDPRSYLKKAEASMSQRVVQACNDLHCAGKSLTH
CCHF vOTU inh = CCHFV vOTU protease inhibitors, primary screen, biochemical, Pep-AMC substrate, fluorescence. Crimean-Congo hemorrhagic fever virus L polyprotein viral ovarian tumor (vOTU) protease …. inhibition, % at 11.5 µM. 370,000 tested, 0.55% active; in the data active = inhibition above about 30%; also: 0% = vehicle wells with enzyme and 100% = no enzyme wells
RecA intein inh = Mtb RecA intein splicing inhibitors, primary screen, biochemical, fluorescence, HTS; Protein RecA (Mycobacterium tuberculosis (strain ATCC 25618 / H37Rv)), P9WHJ3; inhibition, % (no concentration beside the values); cell-free RecA intein splicing; 290,000 tested, 0.75% active; in the data active = inhibition above about 30%;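 also: 0% = vehicle wells and 100% = reference inhibitor control wells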
Mtb betalactam = beta-lactam sensitization of Mtb H37Rv, H37Rv. AID 434955, 2010. 330,000 tested, 0.27% active. M. tuberculosis H37Rv growth with meropenem, percent inhibition. inhibition, % at 25 µM;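 also: growth measured after seven days incubation then overnight dye step; 0% = bacteria only wells and 100% = bacteria with antibiotic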
Mtb FBA confirm = M. tuberculosis aldolase blockers, biochemical, fluorescence, strain H37Rv, confirmation; shares compounds with Mtb FBA inh; purified M. tuberculosis FBA, fluorescence read-out; inhibition, % at 1 µM; 5,600 tested, 78% active; AID 651616, 2012; in the data active = inhibition above about 27%;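 also: 0% = vehicle wells and 100% = reference inhibitor wells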
GDH-TPI counter-2 = GDH-TPI coupling enzyme inhibitors, artefact control for M. tuberculosis FBA inhibitor project, biochemical, fluorescence, high throughput | shares compounds with Mtb FBA inh | GDH-TPI coupled enzyme counterscreen | inhibition, % at 1 µM | 5,600 tested, 81% active | AID 652141, 2013; in the data active = inhibition above about 10%
GDH-TPI dose = GDH-TPI coupling enzyme inhibitors, dose response, artefact control for M. tuberculosis FBA inhibitor project, biochemical, fluorescence, IC50. GDH-TPI coupled enzyme assay, artifact counterscreen. 170 tested, 79% active. shares compounds with Mtb FBA inh. AID 652145, 2013. IC50, µM
The depositor's hits bear a star; . = no result shown; + = active, no number. Unless noted, no rule for the calls is given here.

SMILES	GDH-TPI counter-1	Mtb FBA inh	CCHF vOTU inh	RecA intein inh	Mtb betalactam	Mtb FBA confirm	GDH-TPI counter-2	others
Cc1cc(-c2ccc(Cl)cc2)n2ncnc2n1	10	28*	-10	0	0	101*	91*
CC(C)C(=O)Nc1cccc(-c2nc3ccccc3o2)c1	14	8	-3	2	-1	.	.
O=C(NNC(=O)c1ccc(NC(=O)c2ccccc2)cc1)c1ccc(F)cc1	0	-2	22	-2	-5	.	.
COc1cc(C)cc2oc(=O)c(CC(=O)N3C[C@H]4C[C@@H](C3)c3cccc(=O)n3C4)c(C)c12	4	81*	-52	-1	9	139*	124*
O=C(CCCCCN1C(=O)c2cccc3cccc(c23)C1=O)NCCO	6	36*	1	-14	7	90*	74*
N#Cc1ccc(-c2ccc3c(c2)OCO3)nc1SCC(=O)OCc1ccccc1	5	60*	-4	3	-6	67*	44*
Cn1nc(-c2ccc(Cl)cc2)c2cc(C(=O)NCCCN3CCOCC3)sc21	16	29*	.	.	11	67*	56*
CS(=O)(=O)c1nc(-c2ccc(F)cc2)cc(C(F)(F)F)n1	7	14	20	.	.	.	.
CN(C)CCN(Cc1cc2cc3c(cc2[nH]c1=O)OCO3)C(=S)NCC1CCCO1 (stereo not given)	22	50*	-12	1	-12	0	-4
CCNC(=O)N1c2ccc(OCC)cc2C(C)=CC1(C)C	11	13	-16	-2	15	.	.
Oc1ccc(Br)cc1C=Nc1ccc2c3c(cccc13)CC2	6	38*	-39	-5	9	+	+
Cc1ccc(-n2nc(C(=O)NN)c(C)c(C#N)c2=O)cc1Cl	15	-1	7	11	-3	.	.
Cc1ccc2oc(-c3cccc(NC(=O)C4CCCO4)c3)nc2c1 (stereo not given)	9	51*	0	0	17	120*	98*
C=CCOC(=O)C(CO)NC(=O)CCCC(=O)O (stereo not given)	.	.	1	.	.	.	.
Cc1ccc(C)c(NC(=O)CNS(=O)(=O)c2ccc3[nH]c(=O)oc3c2)c1	.	.	-6	.	.	.	.
Cc1ccc(CN2CC(C(=O)Nc3ccc4c(C)cc(=O)oc4c3)CC2=O)cc1 (stereo not given)	16	89*	-51	-2	-10	96*	74*
COc1ccc(-c2cc(C(F)F)n3ncc(C(=O)NCCCN4CCCC4=O)c3n2)cc1	6	31*	-26	-65	-5	+	169*
COc1ccc(CN2C/C(=C/c3ccccc3)N3C(=O)C[C@@H](c4ccc5ccccc5c4)N=C23)c(OC)c1	.	.	3	.	.	.	.
CC(=O)Nc1c(-c2ccc3ccccc3c2)nc2ccccn12	13	59*	-27	-1	4	41*	30*
O=C(O)CCn1c(-c2ccccc2)cc2ccccc21	-5	58*	-4	-4	-7	25	16*
O=C(O)c1ccc(-c2nc(-c3ccccc3)c(-c3cccs3)[nH]2)cc1	-3	47*	-47	-4	1	75*	54*
COc1cccc(CNC(=O)c2ccccc2N)c1	6	63*	-24	15	-4	59*	54*
COc1ccc2[nH]c3c(=O)n(Cc4ccncc4)cnc3c2c1	0	101*	-70	0	-2	20	5	GDH-TPI dose=1.9*
COc1ccc(-c2nc(CCNC(=O)c3ccco3)cs2)cc1OC	-10	26	0	9	-7	.	.
O=S1(=O)C=CCN1Cc1cn(Cc2ccc(C(F)(F)F)cc2)nn1	.	.	1	.	.	.	.
SMILES	GDH-TPI counter-1	Mtb FBA inh	CCHF vOTU inh	RecA intein inh	Mtb betalactam	Mtb FBA confirm	GDH-TPI counter-2	others
c1ccc(-c2cn3c(n2)-c2ccccc2C3)cc1	-1	48*	1	-11	0	132*	106*
CCN(CC)CCCN(Cc1cc2cc3c(cc2[nH]c1=O)OCO3)C(=S)NCc1ccco1	12	24	-18	-4	2	.	.
O=C1CCCN1CCCNc1nc2c(S(=O)(=O)c3ccccc3)nnn2c2ccc(Cl)cc12	-1	41*	-12	3	-1	1	-2
CCOC(=O)C1=NOC(C(C)=O)(C(=O)N2CCOCC2)C1 (stereo not given)	.	.	0	.	.	.	.
Cc1cc(C)c2oc(-c3cccc(N)c3)nc2c1	10	52*	-23	1	10	19	7	GDH-TPI dose=0.88*
COc1ccc(CN2C(=O)[C@@](O)(c3cccn3C)c3cc(F)ccc32)cc1	.	.	-3	.	.	.	.
OC(c1ccccc1)(c1ccccc1)C1CCN(CCCOc2ccc(-c3ccc(F)cc3F)cc2)CC1	.	.	11	.	.	.	.
CCCCNC(=O)C1(C(=O)C2CC2)CC(c2ccccc2C(F)(F)F)=NO1 (stereo not given)	.	.	0	.	.	.	.
COC(=O)C(C(=O)OC)C(CC(=O)c1ccc(C)cc1)c1cc(OC)c(OC)c(OC)c1 (stereo not given)	-5	1	-5	1	-1	.	.
CN1C(=O)c2cc(NC(=O)Cc3cccs3)ccc2OC[C@@H]2O[C@@H](CC(=O)N[C@H]3CCN(Cc4ccccc4)C3)CC[C@@H]21	.	.	-3	.	.	.	.
COc1ccc(-c2ccc3c(c2)CN(C(=O)CCc2ccccc2)Cc2cnnn2-3)cc1	.	63*	6	.	.	+	173*
COC(=O)c1ccc(/C=C/c2ccc3cccc(OC)c3n2)cc1	37*	60*	-22	-12	57	+	+
CCCCn1c(=O)nc2n(-c3ccccc3C)c3ccccc3cc-2c1=O	7	61*	-17	-90	7	+	+
CCn1c(SCC(=O)Nc2ccccc2-c2ccccc2)nnc1-c1cnccn1	.	.	-4	.	.	.	.
C=CCN1[C@H](Cc2ccccc2)COc2cccc(N3CCSCC3)c2S1(=O)=O	.	.	0	.	.	.	.

High-throughput results: PubChem, several laboratories
